We go through six compounds from PubChem BioAssay.

Experiment [1] can be described thus: P. berghei load reduction in hepatocytes – cell-based, HepG2, luciferase luminescence, HepG2 viability, primary screen (AID 624349).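 Note: 100% = mean of DMSO negative control wells on the same plate.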 To be noted: P. berghei liver stage in HepG2, luciferase luminescence, concentration not given here; parasite load remaining: stronger effect = lower value; viability: measured here: HepG2 viability without parasites.
Experiment [2] in a line: EMT-state selective cytotoxicity in co-culture – imaging, PC-3E GFP, TEM4-18 mCherry, primary screen (AID 1345086;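 active = compounds killing one labelled cell type while sparing the other, by normalised counts and ratio limits, not self-fluorescent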;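 for all read-outs here: cells exposed to compound for 72 h before imaging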;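 for red/green cell ratio (normalised): normalised mesenchymal count divided by normalised epithelial count so high means epithelial killing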). To be noted: PC-3E GFP / TEM4-18 mCherry co-culture, imaging cell counts, at 1 µM; for red/green cell ratio (normalised): actives lie on both sides, counts scaled to control wells, 1 = unselective.
A short description of experiment [3]: viability loss with induced miR-34 in A549 – imaging, A549 dox-inducible miR-34, nuclei and caspase counts, primary screen (AID 1347080;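 active = compounds whose cell count with miR-34 switched on is under 0.7 times the count with it off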). As to conditions: A549 miR-34 inducible, Hoechst nuclei count, 48 h.
The target of experiment [4] is NAD(+) hydrolase SARM1 (Homo sapiens) (UniProt Q6SZW1). The experiment is described as follows: blocking NAD cleavage by SARM1 SAM-TIR – cell lysate, NAD-Glo luminescence (AID 1508614;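 active = compound whose remaining NAD level is above about 45 nM, limit read from the data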;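 note: higher remaining NAD means stronger inhibition of SARM1 NADase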). To be noted: SAM-TIR HEK293T lysate NADase, at 1 µM, stronger effect = higher value.
Chain of NAD(+) hydrolase SARM1 (Homo sapiens) (Q6SZW1 whole entry, looked up, the tested form may be a part): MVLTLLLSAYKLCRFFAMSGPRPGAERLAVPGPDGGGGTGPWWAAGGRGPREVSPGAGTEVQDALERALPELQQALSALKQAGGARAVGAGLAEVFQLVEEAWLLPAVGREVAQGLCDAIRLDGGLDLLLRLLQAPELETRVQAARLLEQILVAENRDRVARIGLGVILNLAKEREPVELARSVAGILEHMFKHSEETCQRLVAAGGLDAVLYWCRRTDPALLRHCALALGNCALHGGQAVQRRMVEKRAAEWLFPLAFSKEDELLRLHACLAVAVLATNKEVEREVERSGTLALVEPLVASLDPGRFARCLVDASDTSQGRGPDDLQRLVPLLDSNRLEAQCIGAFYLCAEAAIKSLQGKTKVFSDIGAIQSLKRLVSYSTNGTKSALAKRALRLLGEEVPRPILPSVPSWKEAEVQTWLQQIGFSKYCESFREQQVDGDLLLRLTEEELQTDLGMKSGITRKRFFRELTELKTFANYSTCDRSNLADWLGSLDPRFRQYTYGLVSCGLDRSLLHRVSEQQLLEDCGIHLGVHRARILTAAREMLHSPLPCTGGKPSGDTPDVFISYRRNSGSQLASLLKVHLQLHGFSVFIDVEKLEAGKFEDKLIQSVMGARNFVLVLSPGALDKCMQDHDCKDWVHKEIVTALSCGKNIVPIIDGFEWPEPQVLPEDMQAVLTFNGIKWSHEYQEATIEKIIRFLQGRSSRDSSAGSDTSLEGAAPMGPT
Experiment [5] deals with Mitogen-activated protein kinase 7 (Homo sapiens) (UniProt Q13164). In words: Gal4-ERK5 driven luciferase induction – cell-based, HTS, primary screen (AID 1508626;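 active = luciferase signal above three times the same-plate solvent-only control wells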;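 note: luciferase driven by Gal4-ERK5 fusion binding five Gal4 sites before minimal TATA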). To be noted: HeLa Gal4-ERK5 transactivation, 18 h, at 5 µM, stronger effect = higher value.
Chain of Mitogen-activated protein kinase 7 (Homo sapiens) (Q13164 whole entry, looked up, the tested form may be a part): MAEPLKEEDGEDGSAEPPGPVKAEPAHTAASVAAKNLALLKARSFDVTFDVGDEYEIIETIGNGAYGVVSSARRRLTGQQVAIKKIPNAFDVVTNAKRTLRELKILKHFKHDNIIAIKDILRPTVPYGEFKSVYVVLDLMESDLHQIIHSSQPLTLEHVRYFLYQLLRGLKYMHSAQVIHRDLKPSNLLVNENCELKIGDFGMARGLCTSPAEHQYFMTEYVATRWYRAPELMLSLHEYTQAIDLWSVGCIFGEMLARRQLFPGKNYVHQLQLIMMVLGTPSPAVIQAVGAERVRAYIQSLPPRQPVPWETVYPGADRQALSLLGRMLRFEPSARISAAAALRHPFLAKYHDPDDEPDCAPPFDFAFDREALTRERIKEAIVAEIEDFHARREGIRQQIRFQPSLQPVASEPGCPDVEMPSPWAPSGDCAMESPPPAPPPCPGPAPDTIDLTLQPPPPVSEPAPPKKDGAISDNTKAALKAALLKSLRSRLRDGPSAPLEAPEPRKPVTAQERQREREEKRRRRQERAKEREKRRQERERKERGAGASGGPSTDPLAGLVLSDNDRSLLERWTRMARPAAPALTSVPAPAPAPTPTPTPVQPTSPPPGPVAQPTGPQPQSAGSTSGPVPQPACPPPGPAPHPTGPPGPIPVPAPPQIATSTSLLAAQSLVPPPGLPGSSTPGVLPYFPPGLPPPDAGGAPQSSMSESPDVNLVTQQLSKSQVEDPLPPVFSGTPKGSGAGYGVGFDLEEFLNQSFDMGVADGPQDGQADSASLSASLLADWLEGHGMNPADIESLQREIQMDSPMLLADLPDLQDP
A short description of experiment [6]: blockers of polyQ-driven CASP3 activation – cell-based (AID 1583). As to conditions: polyglutamine-induced caspase-3 activation, cell assay; stronger effect = higher value;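 tested at 10 µM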.
Experiment [7] is described as follows: yeast 75Q aggregation reduction – 75Q-TubU reporter (AID 1593). To be noted: Yeast 75Q polyglutamine aggregation reporter.
Experiment [8] is described as follows: restoration of touch response, mutant HTT neurons – whole organism, C. elegans mechanosensory neurons, N-terminal huntingtin (AID 1599). To be noted: C. elegans polyQ-huntingtin mechanosensory neurons, stronger effect = higher value.
The nature of experiment [9]: blockers of cytochrome c efflux from mitochondria – biochemical, purified mitochondria (AID 1603).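 Note: mouse liver mitochondria challenged with calcium chloride; signal normalized to the plate average as 100%.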 To be noted: stronger effect = lower value.
Experiment [10] can be described thus: polyglutamine aggregate formation blockers (AID 1604). To be noted: polyglutamine-induced protein aggregation inhibition assay; stronger effect = higher value; tested at 2.5 µM.
Experiment [11] is described as follows: glutamate transport activators, MN-1 cells, MN-1 cell line (AID 1612).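 Note: tested at 1 µM final; 0% = mean of DMSO vehicle wells on each plate; positive means more glutamate uptake than control and negative means less.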 As to conditions: MN-1 motor neuron cells, stronger effect = higher value.
The nature of experiment [12]: GFP-Q80 aggregate reduction, neuronal-like cells, cell-based, NGF-treated PC12, GFPQ80 (AID 1614).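 Note: lower means fewer inclusions and 0 means no inclusions at all.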 To be noted: PC12 NGF-treated GFP-polyQ80 inclusion reduction.
Experiment [13] is described as follows: 75Q-TubH aggregate inhibition, S. cerevisiae, yeast (AID 1616). To be noted: S. cerevisiae 75Q-TubH polyglutamine aggregation suppression; stronger effect = higher value.
Setting [14] is: measured here: epithelial PC-3E GFP cell survival.
The mark [15] stands for this setting: measured here: mesenchymal TEM4-18 mCherry cell survival.
Where [16] appears, read: stronger effect = lower value, cell number ratio, induced over uninduced.
The mark [17] stands for this setting: measured here: relative caspase fold change +Dox/-Dox.
Setting [18] is: measured here: total cells with miR-34 induction, stronger effect = lower value.
The mark [19] stands for this setting: measured here: total cells without miR-34 induction.

SMILES strings stand for the structures. Values joined by “and” are separate entries in the source; they are usually repeats but may differ in a detail not shown here. Identical values can stand only once. For some of these results: Results with a measured potency or affinity are listed apart. Active and inactive are the calls of the source. Cut-off read from the data, not from the text of the source, unless noted: active = parasite load remaining mostly below about 12% (no sharp cut-off); inactive = mostly above about 10%.

For the compound `FC(F)(F)C(Cl)Br` (configuration not stated), the parasite load remaining in experiment [1] was 24% (inactive). Further, the viability in experiment [1] is 94.8%. The red/green cell ratio (normalised) in experiment [2] is 0.84 (inactive). Moreover, the normalised cell number stood at 1.13 in experiment [2] (setting [14]) and 0.95 in experiment [2] (setting [15]). The values for the fold change in experiment [3] (setting [16]) and in experiment [3] (setting [17]) were 0.974 (inactive) and 2.12, respectively. The values for the cell count in experiment [3] (setting [18]) and in [3] (setting [19]) were 12500 and 12900, respectively. Moreover, the remaining NAD in [4] is 10 nM (inactive). Moreover, the luciferase signal in experiment [5] was 40 AU (inactive).
Compound `C[N+]1(C)C2CC[C@H]1CC(OC(=O)C(O)c1ccccc1)C2` (some centres not stated) showed an inhibition in experiment [6] of 5.29%. The same compound yielded a score in experiment [7] of 1.53. This compound displayed a rescue above control in [8] of 12.1. Further, in experiment [9], the cytochrome c release ratio came to 0.9. The inhibition of aggregation in experiment [10] was 65.1%. Further, the glutamate uptake change in experiment [11] was -16.5%. The compound also returned an inclusion score in experiment [12] of 2. Further, the aggregation suppression score in [13] came out at 1.36. Besides, in experiment [1], the parasite load remaining was 95.8% (inactive) and 69.2% (inactive). Further, in experiment [1], the viability was 75.7% and 100%. The red/green cell ratio (normalised) in experiment [2] was 0.83 (inactive). Also, the normalised cell number in experiment [2] (setting [14]) amounted to 1.16; in experiment [2] (setting [15]) it was 0.97. The fold change in experiment [3] (setting [16]) was 0.874 (inactive); in experiment [3] (setting [17]) it was 1.28. For the same compound, the figures for the cell count in [3] (setting [18]) and in experiment [3] (setting [19]) were 10300 and 11800, respectively.
Consider `CCCCC(CC)CCC(CC(C)C)OS(=O)(=O)O` (configuration not stated), for which the red/green cell ratio (normalised) in experiment [2] was 0.93 (inactive). For the same compound, the normalised cell number is 1.15 in [2] (setting [14]) and 1.07 in experiment [2] (setting [15]). Also, the results for the fold change in [3] (setting [16]) and in [3] (setting [17]) were 0.913 (inactive) and 0.896, respectively. Further, the results for the cell count in experiment [3] (setting [18]) and in experiment [3] (setting [19]) were 8490 and 9300, respectively. For the same compound, the remaining NAD in experiment [4] was 10 nM (inactive).
For the compound `CC(=O)Oc1c(C)c(C)c2c(c1C)CCC(C)(CCCC(C)CCCC(C)CCCC(C)C)O2` (configuration not stated), the inhibition in experiment [6] came out at 1.05%. Besides, the score in experiment [7] is -0.71. In addition, the rescue above control in experiment [8] was 1.2. The cytochrome c release ratio in [9] worked out at 0.62. Also, the inhibition of aggregation in [10] worked out at 56.3%. The glutamate uptake change in experiment [11] was found to be 6.04%. Moreover, in experiment [12], the inclusion score came to 2. Moreover, in experiment [13], the aggregation suppression score came to 0.546. In [1], the parasite load remaining was 74.6% (inactive). Further, the viability in experiment [1] was 96%. In experiment [2], the red/green cell ratio (normalised) is 0.9 (inactive). Also, the normalised cell number in experiment [2] (setting [14]) was 0.92; in experiment [2] (setting [15]) it was 0.84. The fold change is 0.901 (inactive) in experiment [3] (setting [16]) and 1.55 in experiment [3] (setting [17]). Besides, the cell count in experiment [3] (setting [18]) was determined as 11100; in experiment [3] (setting [19]), 12300. Also, the luciferase signal in [5] was 44 AU (inactive).
On to `O=C(O)CC(O)(CC(=O)O)C(=O)O`, for which, in experiment [1], the parasite load remaining is 61.3% (inactive). In addition, the viability in experiment [1] was 186%. Further, in experiment [2], the red/green cell ratio (normalised) was 1 (inactive). The normalised cell number in experiment [2] (setting [14]) and in experiment [2] (setting [15]) was 1.06 each time. In addition, the figures for the fold change in experiment [3] (setting [16]) and in [3] (setting [17]) were 0.829 (inactive) and 6.46, respectively. Also, the cell count is 11100 in [3] (setting [18]) and 13400 in [3] (setting [19]). Besides, the remaining NAD in [4] is 10 nM (inactive). Further, the luciferase signal in experiment [5] is 52 AU (inactive).
`C[C@]12C=CC(=O)C=C1CCC1C2[C@@H](O)C[C@@]2(C)C1CC[C@]2(O)C(=O)CO` (some centres not stated): the inhibition in experiment [6] turned out to be 12%. The compound also showed a score in experiment [7] of 1.21. In addition, the rescue above control in experiment [8] came out at 1.9. Besides, the cytochrome c release ratio in experiment [9] stood at 1.29. In addition, the inhibition of aggregation in experiment [10] was 70.5%. In addition, in [11], the glutamate uptake change was found to be 9.97%. In experiment [12], this compound displayed an inclusion score of 2. Moreover, in experiment [13], the aggregation suppression score was found to be 1.27. In experiment [1], the parasite load remaining was 115% (inactive) and 54.5% (inactive). The viability in experiment [1] was 73.3% and 82.9%. Besides, the red/green cell ratio (normalised) in experiment [2] was 1.37 (inactive). The figures for the normalised cell number in [2] (setting [14]) and in [2] (setting [15]) were 1.03 and 1.41, respectively. For the same compound, the fold change is 0.848 (inactive) in [3] (setting [16]) and 2.13 in experiment [3] (setting [17]). The cell count in [3] (setting [18]) worked out at 6630; in experiment [3] (setting [19]) it was 7820.

A word on the viability: it is a read-out of living cells in per cent, often relative to untreated cells. The inhibition is the percentage by which the read-out fell short of the control.
